In PubChem BioAssay (NCATS):
Unmarked numbers belong to inactive results. Results filed as inconclusive are left out. The source made the active and inactive calls. Unless noted, calls come from the whole dose curve; as a rule, active = well fitted inhibition curve with a large enough effect; inconclusive = small, poorly fitted or top-dose-only effect; inactive = flat fitted curve, though single readings scatter. Where a SMILES comes first, the peptide text is derived from it. Bridges are numbered along the chain shown (N, C = ends). [ ]: non-standard residue; d: D form. hArg = N=C(N)NCCCC[C@H](N)C(=O)O; Mpa = O=C(O)CCS

molecular target: Ubiquitin carboxyl-terminal hydrolase 1 (Homo sapiens) (UniProt O94782); experiment: Inhibitors of USP1/UAF1: Pilot qHTS (AID 504865); details: purified USP1/UAF1, Ub-rhodamine cleavage fluorescence; series mostly up to 114 µM; activity change, negative = inhibition: at the top concentration; note: nearly all actives have a fitted effect of over 35% in size; note: potency is the fitted concentration of half-maximal effect;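 for activity change, negative = inhibition: rhodamine fluorescence freed from ubiquitin-rhodamine substrate followed over time; top concentration of the series differs between compounds; % is set by controls: 0 for no effect and ±100 for the full control effect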
Outline: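 Deubiquitinase activity followed as kinetic rhodamine fluorescence release from 150 nM Ub-Rho. 1 nM USP1/UAF1 with compound, after 15 min room-temperature preincubation, in HEPES pH 7.8 buffer containing TCEP, EDTA, BSA and Tween-20.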

Ubiquitin carboxyl-terminal hydrolase 1 (Homo sapiens), sequence (O94782 whole entry, looked up): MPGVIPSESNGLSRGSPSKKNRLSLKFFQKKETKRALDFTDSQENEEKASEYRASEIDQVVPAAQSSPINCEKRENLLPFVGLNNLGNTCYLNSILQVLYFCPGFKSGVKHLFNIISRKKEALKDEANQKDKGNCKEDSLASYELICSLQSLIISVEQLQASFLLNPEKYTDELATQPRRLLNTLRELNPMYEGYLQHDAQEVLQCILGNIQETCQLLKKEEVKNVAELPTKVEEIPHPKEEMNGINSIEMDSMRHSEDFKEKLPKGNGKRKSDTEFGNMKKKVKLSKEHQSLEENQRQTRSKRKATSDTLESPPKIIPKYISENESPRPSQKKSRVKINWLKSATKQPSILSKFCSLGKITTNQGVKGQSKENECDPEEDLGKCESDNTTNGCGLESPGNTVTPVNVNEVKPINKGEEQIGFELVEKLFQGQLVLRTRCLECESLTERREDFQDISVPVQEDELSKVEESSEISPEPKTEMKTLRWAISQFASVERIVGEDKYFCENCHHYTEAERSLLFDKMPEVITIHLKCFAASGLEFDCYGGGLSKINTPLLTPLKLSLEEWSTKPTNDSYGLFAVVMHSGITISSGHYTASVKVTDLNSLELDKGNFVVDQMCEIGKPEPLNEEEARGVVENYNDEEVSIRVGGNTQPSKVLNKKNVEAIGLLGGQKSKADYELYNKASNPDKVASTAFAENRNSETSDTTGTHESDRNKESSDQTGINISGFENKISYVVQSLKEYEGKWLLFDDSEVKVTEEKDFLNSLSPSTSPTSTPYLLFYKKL

SMILES | activity change, negative = inhibition | Potency
CCCCCC(C)N (configuration not stated) | -8.95% | 
CCc1cccc(CC)c1NC(=O)CN(CC(=O)O)CC(=O)O | -1.6% [at 54.9 µM] | 
Cc1ccc(S(=O)(=O)NC(=O)NC2CCCCCCC2)cc1 | -2.11% | 
C[N+]1(C)CCCC(OC(=O)C(O)(c2ccccc2)c2ccccc2)C1 (configuration not stated) | -6.88% | 
CC(CSC(=O)c1ccccc1)C(=O)N1C[C@@H](Sc2ccccc2)C[C@H]1C(=O)O (some centres not stated) | -6.37% | 
CCCCCCCCCCCCCCCCC(C(=O)O)C(O)(CC(=O)O)C(=O)O (configuration not stated) |  | 22.4 µM (active)
O=C(O)CCC(=O)O | 1.57% | 
COc1nccnc1NS(=O)(=O)c1ccc(N)cc1 | 0.411% | 
O=C(Cn1ccnc1[N+](=O)[O-])NCCO |  | inactive
O=C(CCBr)N1CCN(C(=O)CCBr)CC1 | -12.4% | 
CC(=O)NS(=O)(=O)c1ccc(N)cc1 |  | inactive
O=C(CN1CCNCC1)NC1CCCCC1 | -4.93% | 
CC[N+](CC)(CC(=O)Nc1c(C)cccc1C)Cc1ccccc1 | 8.46% [at 54.9 µM] | 
CCN(CC)CCc1nc(-c2ccccc2)no1 | -1.32% [at 54.9 µM] | 
NC(=O)[C@@H]1CSSCCC(=O)N[C@@H](CCCCN=C(N)N)C(=O)NCC(=O)N[C@@H](CC(=O)O)C(=O)N[C@@H](Cc2c[nH]c3ccccc23)C(=O)N2CCC[C@H]2C(=O)N1 ([Mpa][hArg]GDWPC-NH2; disulfide 1-7) | -13% | 
CCCCOC(=O)c1ccc(N)cc1 |  | inactive

SMILES | activity change, negative = inhibition | Potency
O=C(O)c1ccccc1C(=O)Nc1ccc(S(=O)(=O)Nc2nccs2)cc1 |  | inactive
CCOc1ccc(C(=O)OCCN(CC)CC)cc1 | -9.06% | 
Cn1c([N+](=O)[O-])cnc1COC(N)=O | -12.5% | 
CN/C(=C\[N+](=O)[O-])NCCSCc1csc(CN(C)C)n1 | -7.3% [at 54.9 µM] | 
O=C(O)CCCCC1CCSS1 (configuration not stated) | 3.49% | 
CCCCCCCCCCOc1cc2c(=O)c(C(=O)OCC)c[nH]c2cc1OCC | -3.41% | 
Nc1ncnc2c1ncn2[C@@H]1O[C@H](COP(=O)(O)O)[C@@H](O)[C@H]1O | -3.28% | 
Nc1ncnc(Nc2ccccc2)n1 | -3.07% | 
Nc1ccc(S(=O)(=O)c2ccc(N)cc2)cc1 |  | inactive
C[C@@H]1O[C@@H](OC[C@H]2O[C@@H](Oc3c(-c4ccc(O)c(O)c4)oc4cc(O)cc(O)c4c3=O)[C@H](O)[C@@H](O)[C@@H]2O)[C@H](O)[C@H](O)[C@H]1O | -15.2% | 
C[C@@H](N)C(=O)O |  | inactive
C[n+]1ccccc1/C=N/O | -4.18% | 
Cc1cccc(Nc2ccccc2C(=O)O)c1C |  | inactive
C1CCN2C[C@@H]3C[C@@H](CN4CCCC[C@@H]34)[C@H]2C1 | -4.47% | 
O=C1c2ccccc2C(=O)C1c1ccc(Br)cc1 | -2.81% | 

molecular target: DNA dC->dU-editing enzyme APOBEC-3G (Homo sapiens) (UniProt Q9HC16); experiment: qHTS for inhibitors of Vif-A3G interactions: Validation (AID 588379); details: Vif-A3G protein interaction assay; series mostly up to 46.1 µM; activity change, negative = inhibition: at the top concentration; note: 0% is about no effect
Outline: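 Yellow fluorescence (Ex 488, Em 500-530) of Vif-coexpressing HeLa A3G-eYFP cells, scanned by Acumen cytometer, reports blocked A3G degradation. Cells plated at 700/well overnight at 37 deg C before compound addition, then a further overnight compound incubation at 37 deg C.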

DNA dC->dU-editing enzyme APOBEC-3G (Homo sapiens), sequence (Q9HC16 whole entry, looked up): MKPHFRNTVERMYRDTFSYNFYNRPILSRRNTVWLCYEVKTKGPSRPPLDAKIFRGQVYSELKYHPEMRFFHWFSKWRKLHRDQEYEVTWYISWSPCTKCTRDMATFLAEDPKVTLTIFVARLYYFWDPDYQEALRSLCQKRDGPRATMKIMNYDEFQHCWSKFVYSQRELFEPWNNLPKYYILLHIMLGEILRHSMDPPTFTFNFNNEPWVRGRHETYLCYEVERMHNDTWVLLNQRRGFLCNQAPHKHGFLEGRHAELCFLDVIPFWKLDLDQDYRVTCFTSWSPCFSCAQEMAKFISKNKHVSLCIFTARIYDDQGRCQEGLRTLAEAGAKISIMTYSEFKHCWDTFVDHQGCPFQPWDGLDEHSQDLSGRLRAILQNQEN

SMILES | activity change, negative = inhibition [%]
O=C(O)CCCCC1CCSS1 (configuration not stated) | -1.37
C[C@@H](N)C(=O)O | -2.48
CN[C@@H]1[C@H](O)[C@H](NC)[C@H]2O[C@@]3(O)C(=O)C[C@@H](C)O[C@H]3O[C@@H]2[C@H]1O | -0.865
C1CCN2C[C@@H]3C[C@@H](CN4CCCC[C@@H]34)[C@H]2C1 | 5.4

molecular target: Estrogen receptor (Homo sapiens) (UniProt P03372); experiment: qHTS assay for small molecule antagonists of estrogen receptor alpha signaling (AID 588513; active = well fitted curve in the direction sought with a large enough effect in the signal ratio, with a control signal flat, not every such curve was filed as active; the % refers to the signal ratio; note: % is set by controls: 0 for no effect and ±100 for the full control effect); details: ER-alpha-UAS-bla HEK293, beta-lactamase ratio, antagonist mode; series mostly up to 76.9 µM; activity, negative = inhibition: at the top concentration
Outline: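 Antagonist mode: inhibition of 0.5 nM 17-beta-estradiol-driven beta-lactamase reporter in HEK 293 ER-alpha-UAS-bla cells, 18 h at 37C, CCF4 readout after 2 h at RT. Normalised to estradiol and DMSO; titration fitted to Hill.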

Estrogen receptor (Homo sapiens), sequence (P03372 whole entry, looked up): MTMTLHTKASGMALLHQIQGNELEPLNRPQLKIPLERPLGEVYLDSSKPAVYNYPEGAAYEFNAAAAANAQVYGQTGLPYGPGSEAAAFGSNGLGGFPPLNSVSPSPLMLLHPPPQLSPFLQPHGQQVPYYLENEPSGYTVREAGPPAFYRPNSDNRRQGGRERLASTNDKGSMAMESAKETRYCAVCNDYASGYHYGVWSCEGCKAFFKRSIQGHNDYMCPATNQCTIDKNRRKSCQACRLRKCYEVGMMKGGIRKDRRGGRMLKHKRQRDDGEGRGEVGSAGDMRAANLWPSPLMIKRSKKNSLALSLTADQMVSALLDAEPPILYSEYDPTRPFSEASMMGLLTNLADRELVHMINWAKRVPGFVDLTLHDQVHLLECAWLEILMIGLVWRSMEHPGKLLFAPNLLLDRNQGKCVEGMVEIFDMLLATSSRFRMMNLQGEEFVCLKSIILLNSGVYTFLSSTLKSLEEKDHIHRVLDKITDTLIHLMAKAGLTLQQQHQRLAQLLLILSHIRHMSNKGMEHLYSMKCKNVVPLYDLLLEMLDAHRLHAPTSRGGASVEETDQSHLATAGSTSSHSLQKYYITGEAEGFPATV

SMILES | activity, negative = inhibition [%] | outcome
CC(=O)NS(=O)(=O)c1ccc(N)cc1 | 27.7 | 
CC[N+](CC)(CC(=O)Nc1c(C)cccc1C)Cc1ccccc1 | -15.7 | 
CCCCOC(=O)c1ccc(N)cc1 | -13.5 | 
Cc1ccc(C(C)C)c(O)c1 | -25 | 
O=C(O)CCCCC1CCSS1 (configuration not stated) | -4.38 | 
Nc1ccc(S(=O)(=O)c2ccc(N)cc2)cc1 |  | inactive
Cc1c(N(C)C)c(=O)n(-c2ccccc2)n1C | 18.1 | 

molecular target: Estrogen receptor (Homo sapiens) (UniProt P03372); experiment: qHTS assay for small molecule agonists of estrogen receptor alpha signaling (AID 588514; calls by dose curve;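 note: 0% = vehicle only and 100% = reference agonist; nearly all actives have a fitted effect of over 70% in size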); details: ER-alpha-UAS-bla HEK293, beta-lactamase ratio, 18 h, percent of full estradiol response, vehicle zero; series mostly up to 76.8 µM; activation: at the top concentration
Outline: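 Efficacy is expressed against 20 nM 17-beta-estradiol (100%) and DMSO basal (0%); EC50 from Hill equation. Assay: beta-lactamase reporter in ER-alpha-UAS-bla HEK 293 cells, 18 h compound incubation, CCF4 detection.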

SMILES | activation [%] | outcome
CC(=O)NS(=O)(=O)c1ccc(N)cc1 | 0.939 | 
CC[N+](CC)(CC(=O)Nc1c(C)cccc1C)Cc1ccccc1 | 1.81 | 
O=C(O)CCCCC1CCSS1 (configuration not stated) |  | inactive
Nc1ccc(S(=O)(=O)c2ccc(N)cc2)cc1 |  | inactive
Cc1c(N(C)C)c(=O)n(-c2ccccc2)n1C |  | inactive
